Experimental data reported in the supplement of paper PMC6555819.

Columns and labels:
Experiment in all cases: PBM binding z-score (relative to random genomic background probes); higher = stronger binding; sequences stand for … in GC…GCGATTGACAGCGTAGAATGAAGG
[1] = system: FXR:RXRa (NR concentration 270 nM, RXRa partner concentration 90 nM)
Outline: (§1)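 The probes on custom Agilent 4×180K protein-binding microarrays were double-stranded, with 34-nt variable regions bearing direct-repeat seeds, single-nucleotide variants, half-site ablations and random human genomic background sequences. Incubation lasted 1 h with ligand-free nuclear receptor dimers in PBS pH 7.4, 2% milk, 0.02% Triton X-100, 1 mM DTT, 0.2 mg/mL BSA and 0.4 mg/ml salmon testes DNA. Antibodies against each partner (one per run) detected bound dimers, and fluorescence scans were regression-normalized. Binding z-scores take the random background probes as reference.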

[2] = system: LXRa:RXRa (NR concentration 270 nM, RXRa partner concentration 90 nM)
Outline: as §1

[3] = system: LXRa homodimer (NR concentration 270 nM)
Outline: as §1

[4] = system: LXRb:RXRa (NR concentration 270 nM, RXRa partner concentration 90 nM)
Outline: as §1

[5] = system: LXRb homodimer (NR concentration 270 nM)
Outline: as §1

[6] = system: PPARa:RXRa (NR concentration 270 nM, RXRa partner concentration 90 nM)
Outline: as §1

[7] = system: PPARg:RXRa (NR concentration 180 nM, RXRa partner concentration 90 nM)
Outline: as §1

[8] = system: PPARg:RXRa 270nM:90nM, anti-RXR (NR concentration 270 nM, RXRa partner concentration 90 nM)
Outline: as §1

[9] = system: PPARg:RXRa 30nM:10nM, anti-RXR (NR concentration 30 nM, RXRa partner concentration 10 nM)
Outline: as §1

[10] = system: PPARg:RXRa 90nM:30nM, anti-RXR (NR concentration 90 nM, RXRa partner concentration 30 nM)
Outline: as §1

[11] = system: PPARg:RXRa DBDmut IVT, anti-RXR (DBD mutation: RXRa K156A/R161A, NR concentration 270 nM, RXRa partner concentration 90 nM)
Outline: as §1

[12] = system: PPARg:RXRa IVT, anti-PPARg (NR concentration 270 nM, RXRa partner concentration 90 nM)
Outline: as §1

[13] = system: PPARg DBDmut:RXRa IVT, anti-PPARg (DBD mutation: PPARg1 K132A/R137A, NR concentration 270 nM, RXRa partner concentration 90 nM)
Outline: as §1

[14] = system: PPARg DBDmut IVT, anti-PPARg (DBD mutation: PPARg1 K132A/R137A, NR concentration 270 nM)
Outline: as §1

[15] = system: PPARg homodimer (NR concentration 180 nM)
Outline: as §1

[16] = system: PXR:RXRa (NR concentration 270 nM, RXRa partner concentration 90 nM)
Outline: as §1

[17] = system: PXR homodimer (NR concentration 270 nM)
Outline: as §1

[18] = system: RARa:RXR (NR concentration 270 nM, RXRa partner concentration 90 nM)
Outline: as §1

[19] = system: RARa homodimer (NR concentration 270 nM)
Outline: as §1

[20] = system: RARb:RXRa (NR concentration 270 nM, RXRa partner concentration 90 nM)
Outline: as §1

Sequence	PBM binding z-score [1]	PBM binding z-score [2]	PBM binding z-score [3]	PBM binding z-score [4]	PBM binding z-score [5]	PBM binding z-score [6]	PBM binding z-score [7]	PBM binding z-score [8]	PBM binding z-score [9]	PBM binding z-score [10]	PBM binding z-score [11]	PBM binding z-score [12]	PBM binding z-score [13]	PBM binding z-score [14]	PBM binding z-score [15]	PBM binding z-score [16]	PBM binding z-score [17]	PBM binding z-score [18]	PBM binding z-score [19]	PBM binding z-score [20]
AGTCAAAGTTCGTCTAGGTAACGTAAGATATGCT	1.46	1.16	0.363	0.787	-0.0526	1.84	2.79	3.39	1.44	2.71	-0.0534	1.36	0.664	0.773	1.41	1.99	1.83	1.34	0.143	2.54
GCAGACAGGTGAAACACAGGTAACTCAGGGTGGC	0.0737	0.312	-0.336	-0.415	-0.7	0.874	0.952	0.125	-0.424	-0.0605	0.926	0.641	-0.0327	-0.651	-0.0531	-0.0674	-0.462	0.56	-0.402	0.685
TTACCAAGGTGAAAGGTCGTTCATGCACGCCTTG	3.83	3.72	0.593	3.18	-0.344	5.32	8.83	8.22	8.68	8.9	2.97	5.04	0.222	0.115	1.16	3.93	0.838	5.63	0.139	3.06
CCTACTGGGCCCTTCAGAGGTCATTGATCATATG	2.3	3.83	5.02	3.34	0.134	3.32	0.503	1.95	0.162	0.866	0.668	1.66	-0.729	-0.628	3.64	4.97	1.92	4.84	0.707	2.58
GGTGCTAGGTCAACTGATGGTCAGCTAAAGCTCG	4.46	3.2	0.481	2.17	0.109	3.84	3.55	3.81	0.998	2.53	4.51	4.91	-0.202	-0.913	3.45	1.84	0.142	3.25	0.466	4.43
AGAACGAGGGCCCGCTGAGTTGATAGCAGAGTAG	-0.807	-1.1	-0.871	-1.53	-1.19	-1.78	-0.00223	-1.4	-0.848	-1.55	-0.75	-0.481	-0.976	-0.618	-1.15	-0.97	-1.05	-1.3	-1.68	-0.616
AATACAGGGTTACTAGGCCAGAGTAGGTACGAAT	0.737	1.26	0.201	1.17	0.122	3.39	4.79	4.22	1.52	3.29	2.82	4.59	1.84	1.12	1.19	0.457	0.173	0.852	0.718	1.38
CCGACTGGGGCAAGGTTACCTTAACGCACAGCCA	0.184	0.54	-0.581	0.495	-1.66	1.97	2.58	3.54	0.821	3.07	3.34	3.76	-1.05	-0.772	0.376	0.303	-0.595	0.858	-0.882	1.63
TTACCAAGGTGAAGGTCGTTGTTCCCTCTGTAGA	1.41	1.32	0.195	1.41	-0.491	2.58	2.54	4.08	2.07	3.78	2.23	3.49	-0.665	-0.042	0.635	1.47	0.134	1.76	-0.318	2.4
TTACCAAGGTGAGCTGGGGTCGTTGATCCAACTC	0.996	0.819	-0.542	1.37	-0.609	2.37	0.431	1.19	-0.099	0.415	0.928	2.07	-0.594	-0.348	0.0514	4.52	0.268	2.72	-0.868	1.55
TCAATTAGTTGATTAGGGCAACCGAAACAGCGGA	0.579	0.188	-0.056	0.445	-0.277	0.882	0.217	1.6	3.41	2.45	2.01	1.32	0.608	0.646	-0.173	0.326	0.219	0.567	0.493	0.665
TCATATAGGTGAACAGGTGAAAGTCCGTAAGTTA	1.35	1.14	0.444	1.22	0.00841	3.47	4.77	4.6	4.3	4.44	6.52	6.31	1.63	1.36	1.1	1	0.638	1.46	0.907	1.64
GCGACTGGCGCAAAGCAGGTTACCATAAGGTTGG	-0.457	-0.431	-0.662	-0.683	-1.4	-0.182	0.258	-0.247	-0.734	-0.475	-0.223	-0.321	-1.05	-1.11	-0.736	-0.34	-0.486	-0.0579	-0.958	-0.386
CTACCAAGGTGAACAAGGTCGTTGAGTACTATTC	1.64	1.36	0.0569	1.83	-0.22	2.53	1.04	1.24	0.0413	0.542	2.21	2.45	-0.822	-0.624	0.759	3.07	6.86	2.48	0.402	2.24
AGAATGAGTTTATTAAGATCAGGGAATTGCGGTC	-0.0233	-0.176	0.0886	-0.353	0.198	-0.254	0.0616	-0.094	-0.0755	-0.195	-0.196	-0.106	0.457	0.0162	0.334	1.31	2.04	0.154	0.655	0.143
GCGACTGGGGCAAAGCAGATTACCATAAGGTTGG	-0.443	-0.606	-0.499	-0.352	-0.97	0.454	1.36	0.951	0.202	0.481	4.66	3.29	-0.663	-0.34	-0.207	-0.451	-0.273	-0.203	-0.607	0.381
AGTCAAAGTCCAGGACGAGGTAACGTAAAGCACG	-0.263	-0.424	-0.518	-0.388	-0.767	0.01	0.733	-0.294	-0.119	-0.153	-0.362	-0.000589	0.282	0.0417	-0.362	-0.248	-0.347	-0.00617	-0.392	0.916
CCTACTGGGCCATTCAGAGGTAATTGATCATATG	-0.331	-0.32	-0.381	-0.312	-0.992	0.524	0.262	0.25	-0.481	-0.189	3.91	3.26	-0.325	-0.711	-0.319	-0.537	-0.389	-0.179	-0.252	0.178
GATACAGGATCAGCTAGAGGCCAGAGTATGGAAA	-0.162	-0.497	-0.55	-0.727	-1.05	-0.383	0.505	-0.286	0.0459	0.0181	-1.08	-0.432	-0.311	-0.748	-0.609	-0.395	-0.577	-0.16	-0.552	0.184
CGTCCAAGGTCAGCAAGTCAGTGAAAGCGACGTG	4.99	3.1	-0.297	2.02	-0.381	4.25	2.21	3.14	0.523	1.9	2.61	2.52	-0.905	-1.02	2.24	2.38	0.119	3.13	0.523	4.99
TCTTGTAGATCAAGCAGGTTATGAAAGCCTGAGT	0.147	0.219	-0.495	0.124	-0.429	0.732	-0.162	1.27	2.34	1.89	1.29	0.311	0.244	0.263	-0.854	0.4	0.201	0.334	-0.519	0.176
GCCACTGGGGCAAAGCAGGTTACCATAAGGTTGG	0.159	0.154	-0.633	-0.0213	-0.866	1.67	2.09	2.57	0.133	1.47	5.67	5.29	0.444	-0.613	0.322	0.224	-0.707	1.06	-0.774	1.01
CTTGAAAGGTCGTGCTCAGGTGAGTATACCAAAC	5.86	4.22	0.0529	4.1	0.221	5.03	2.74	3.62	0.962	2.69	0.999	2.01	1.03	0.763	1.71	3.72	0.102	4.53	0.107	3.99
GATACAGGGTCAGCTAGAAGCCAGAGTATGGAAA	4.4	2.38	-0.483	2.13	-0.479	4.45	3.76	3.04	1.33	1.83	1.32	2.21	-0.0163	-0.227	2.08	1.64	0.0123	2.84	-0.0258	3.78
CCTTACGGGACAAGGTTATAGCACGGGTGGTACG	0.441	0.693	-0.25	0.134	-0.233	1.02	1.08	0.756	0.00492	0.323	-0.648	0.0765	-0.507	-0.996	0.819	0.699	0.148	1.01	0.441	0.996
CGTCAAAGTTCAACTAAGGAAACGTAAAGCACGC	7.38	6.47	3.78	4.2	2.11	5.18	5.11	5.68	2.56	4.69	0.565	1.62	1.02	0.369	3.9	4.87	2.97	4.48	1.12	5.19
TAGACTAGGTCATTGGGCCAGTATAGTACGCATC	3.51	2.61	0.548	1.56	0.785	3.89	5.62	5.24	2.45	4.58	5.72	6.51	1.28	0.786	1.15	1.2	0.294	1.65	0.657	3.45
GCGACTGGGGGATCAGCAGGTTACCATAACTTAA	0.383	0.523	0.0867	2.54	5.33	1.5	0.824	1.73	0.24	1.15	0.873	2.43	3.69	4.01	0.749	1.15	0.388	1.31	-0.462	0.688
